Source: paper PMC12136788
Positions count from the first letter of the chain named. Over roughly 24,000 sequences, “enrichment r” has its median near 0.99; the highest 2% begin near 3.7. This excerpt belongs to a sample that is enriched for the highest values.

B1: chr10:70525781:70525782:+_ENSG00000060339_ENST00000535016|hu_hu|motif|central (ssRNA)
RNA: GGGAGUUCUACAGUCCGACGAUCUGAAUGUUCUUUAUUAUCCUCUAAUCUGUAGUCCAAUAGGACACUCAAAGACAUGAUGCGGCAAUCAAACUUGCCACUUUUUGCAGCCCAAUUUGGAUGUACAAUGAUGGCCGGUUCAUCCAACAGAGGAUUGAGCAUCA
B2: chr20:57415074:57415075:+_ENSG00000087460_ENST00000313949|hu_hu|motif|central (ssRNA)
RNA: GGGAGUUCUACAGUCCGACGAUCUCUGCAGAGAGUGGCUCCGAAGCACAUUGGCUGCUGGAGCCGGGAAAGGUACACCCGGUGAGGUGAGAAGCUGGCCCGGAGGUCCCAGCCUCACCUCCUUGUGAGGAGAAAAAGGGAAGCCAACAGAGGAUUGAGCAUCA
B3: chr17:23874276:23874277:-_ENSMUSG00000023909_ENSMUST00000024702|mus_hu|FALSE|FALSE (ssRNA)
RNA: GGGAGUUCUACAGUCCGACGAUCUCUAACCCCACAGGUCACAGAGGGUAAAGAGGUCCCAAGAGGGAAAGGUUUCCUUCCAGCUGACACAGUAAAAUAGGAGCUUGGAGGGAAAAGGCAGGGAAGGAAGUUGGAGCGCCACGGCAACAGAGGAUUGAGCAUCA
B4: chr1:220276048:220276049:+_ENSG00000067704_ENST00000302637|hu_hu|hu_hu_hu_mus_True|1_108 (ssRNA)
RNA: GGGAGUUCUACAGUCCGACGAUCGCAAACAGCUUCAUUGGCGGGAAUUGUCCAAGGCUGGGUGGUCCAAACUAAAACGCUAACAGGGGAUGAGGCAUCUGUAAGAGACUCCAACUUCGGAGGAGGUCUCAGGAGGGGAAAUUUCAACAGAGGAUUGAGCAUCA
B5: chr18:38611996:38611997:+_ENSMUSG00000024425_ENSMUST00000025293|mus_mus|FALSE|FALSE (ssRNA)
RNA: GGGAGUUCUACAGUCCGACGAUCAAGACCAAAUCCUGAGAUGGCCCCAUACCUUCCCGCAGCUGAGGUGGUCAGGCAAAAAGACAAGAAAAACCCAAUCCAGUUGAAGAGGAAUGCCAUGAAAAAAGUUAACAUAAAAAUCCCCAACAGAGGAUUGAGCAUCA
B6: chr17:23874276:23874277:-_ENSMUSG00000023909_ENSMUST00000024702|mus_mus|motif|central (ssRNA)
RNA: GGGAGUUCUACAGUCCGACGAUCAGAGACUCUCACAGGUUAAACAGGGUAAAUUGGGAAAAAAAAAAAUGGUUUCCUUCGGAUGACAGCAAAACAAUGCCCAGGAGGGAAGAUGGCAAGGAAAGUGGAAGCUGGGGUUUGAAGCAACAGAGGAUUGAGCAUCA
B7: chr17:23874276:23874277:-_ENSMUSG00000023909_ENSMUST00000024702|mus_mus|FALSE|FALSE (ssRNA)
RNA: B6 RNA with G80U, G81A
B8: chrX:7396663:7396664:+_ENSMUSG00000031153_ENSMUST00000132456|mus_mus|motif|central (ssRNA)
RNA: GGGAGUUCUACAGUCCGACGAUCGCAAGGGCAUACAUGGAUGGAUCAGUGGGCAGAGGGACAGAUGGCAGACUGAUGGGCGGACCUGGGAAGUUGAUUGGAGGGUAAAAGAGGUGAACACAAAAGGGCGGUAGAUGACUGGAACAACAGAGGAUUGAGCAUCA
B9: chr7:112757510:112757511:-_ENSG00000214194_ENST00000397764|hu_mus|FALSE|FALSE (ssRNA)
RNA: GGGAGUUCUACAGUCCGACGAUCCUUUCUUGCGUAUAUCCCCAAGCAAGCACAGAUGCCGGUAAUGCUGAGAACCACACCUAAUAAGAGUGCAAUCGCGUCUCCAGCUUCCACUGCUUCAACAACAGGCAGGAUCAAAAGCAGCAACAGAGGAUUGAGCAUCA
B10: chr9:49312907:49312908:-_ENSMUSG00000039542_ENSMUST00000166811|mus_hu|motif|central (ssRNA)
RNA: GGGAGUUCUACAGUCCGACGAUCAGCUGCAAUUUGGCAUUCGUCCUAUAAAAUAAGAGUCUACGUGGGAAUUGAAUUCAGCGGGAAAGGGUGACACACUUUGCAUACUGAACAAAUACAAAGUGAACAGAAAUUAUAACUUAUCAACAGAGGAUUGAGCAUCA
B11: chr6:168291551:168291552:+_ENSG00000130396_ENST00000400822|hu_hu|motif|central (ssRNA)
RNA: GGGAGUUCUACAGUCCGACGAUCGUGUUUCUUGGUUUUCUUUGGGAUGUGGUCUGGUGGCCUCCUCUUCAACUGAAAGACGGAAAUCCCUUUGUCACUUGGCCAUUCCCUGAAGAUUUGUAAAGGACACUCAUCAUCAUCAAGCAACAGAGGAUUGAGCAUCA
B12: 19737984_19738104_982_3pUTR_ENSG00000105849_ENST00000222567|human|control|control (ssRNA)
RNA: GGGAGUUCUACAGUCCGACGAUCGGUGGGGUAAAUUCGGCCUCUUCACUGUGUUUUCUUUUCUUUUUUUUCUUUUUAUGGUCACUUUGGUAACCACUGGAGUCACUGCCUUGGAAAACAGGGUCCUGGUCCUGAACUUCCUGGCAACAGAGGAUUGAGCAUCA
B13: chr1:220276048:220276049:+_ENSG00000067704_ENST00000302637|hu_hu|hu_hu_hu_mus_True|18_78 (ssRNA)
RNA: GGGAGUUCUACAGUCCGACGAUCGCAAAUUGCCUGGUUGGCGGGAAUUGUCCAAGGUUGUGUGGUCCAAACUAAAACGCUAACAGGGGAUGAGGCAUCUGUAAGAGACUCCAACUUUGGAGAAGGCCUCAGGAGGGGGAAUCUCAACAGAGGAUUGAGCAUCA
B14: chr5:143664956:143664957:-_ENSMUSG00000029580_ENSMUST00000100497|mus_hu|FALSE|FALSE (ssRNA)
RNA: GGGAGUUCUACAGUCCGACGAUCUCUCAAGUUGGGGGACAAAAAAGGGGGAAGGGGGGGCACGAAGGCUCAUCAUUCAAAAUAAAACAAAAUAAAAAAGUAUUAAGGCGAAGAUUAAAAAAAUUUUGCAUUACAUAAUUUACACAACAGAGGAUUGAGCAUCA
B15: chr5:143664956:143664957:-_ENSMUSG00000029580_ENSMUST00000100497|mus_mus|FALSE|FALSE (ssRNA)
RNA: GGGAGUUCUACAGUCCGACGAUCAUACAUCAAGUUGGGGGGACAAAAAAAAGGGAGGCCUCAGACCUGGGCCAUUCAGAAAUUAAAAACAAAAAUGAAGUAUUAAGGCGGAAGAUUUAAAAAAAUUUUUGCAGUACAUAAUUUCAACAGAGGAUUGAGCAUCA
B16: chr14:102368134:102368135:+_ENSG00000078304_ENST00000445439|hu_hu|hu_hu_hu_mus_True|48_68 (ssRNA)
RNA: GGGAGUUCUACAGUCCGACGAUCAAGAGGCUCCAUGAUCUUCACAAACUCUGAUGGUUCAAUUACAUCUAAAAUCUCUUCUAAUUCGUUUAAGAACAUUACUUCUUUUGGACUGUGAGUCUUUGGCCAGUAUUUGAGAAGUGCCAACAGAGGAUUGAGCAUCA
B17: chr14:102368134:102368135:+_ENSG00000078304_ENST00000445439|hu_hu|hu_hu_hu_mus_True|68_88 (ssRNA)
RNA: B16 RNA with C48U, G87A
B18: chr19:58207738:58207739:+_ENSMUSG00000054843_ENSMUST00000077282|mus_mus|motif|central (ssRNA)
RNA: GGGAGUUCUACAGUCCGACGAUCUAAUUGGCCACAGAGUUAACAGUAGUGUGUGACAUUGCAUUAAUUCCAUAAUUAUCGGAAAUUCAAAAAUUUUAAAGUUUUAAGAACCUGGGGGAUUCACAGUGGAUGAGGCCUGACAGCCAACAGAGGAUUGAGCAUCA
B19: chr10:35314101:35314102:-_ENSG00000108094_ENST00000537177|hu_hu|FALSE|FALSE (ssRNA)
RNA: GGGAGUUCUACAGUCCGACGAUCUUCACCUGUACACAGAUAAUGUAACCAUGUAAGUUUCCUUCCACUGAAAUGUUGGCUAUAAAAUAAUUCAAACAUCUGUACACUUUUUUCUAAUUCCUGGGGAAUUGCAAACGUAGAUGACAACAGAGGAUUGAGCAUCA
B20: chr16:75327710:75327711:-_ENSG00000153774_ENST00000283882|hu_hu|FALSE|FALSE (ssRNA)
RNA: GGGAGUUCUACAGUCCGACGAUCAUUUAAGGACAAAUUUUUAAAAGUAAAGUGAAUGAAACCAUUUGUGAUUAAGAUACAUAGACAGAACUUCAAUGUAGAAAAAAAAAAGACCUUGCUGGGAAACAGAUGAUGAGAAACACUCAACAGAGGAUUGAGCAUCA
B21: chr6:114281168:114281169:-_ENSG00000196591_ENST00000368632|hu_hu|hu_hu_hu_mus_True|8_98 (ssRNA)
RNA: GGGAGUUCUACAGUCCGACGAUCUUCCAUUUUUCGGUAUAAGCCAUAAUUUAGCAGCAAGUUAUGAGUCAUCCGGAUUCUAUGAGGCUUCAUGGGAUGACCCUGGCCAUAAUAAUAAUUGCCAAUAUCACAGAUUCAGUAGUACAACAGAGGAUUGAGCAUCA

Each binder was assayed against T1, UNK ZnF1-3 (human, UniProt Q9C0B0 31-174) (assay: nsRBNS (natural sequence RNA bind-n-seq); RBNS binding buffer (assumed for nsRBNS): 25 mM Tris pH 7.5, 150 mM KCl, 3 mM MgCl2, 0.01% Triton X-100, 500 ug/ml BSA, 20 U/ml SUPERase-In, 4 C; UNK is unkempt and MSI1 is Musashi-1; names of the RNAs are library labels; protein concentration not given here; high values mean tight binding).
T1 sequence: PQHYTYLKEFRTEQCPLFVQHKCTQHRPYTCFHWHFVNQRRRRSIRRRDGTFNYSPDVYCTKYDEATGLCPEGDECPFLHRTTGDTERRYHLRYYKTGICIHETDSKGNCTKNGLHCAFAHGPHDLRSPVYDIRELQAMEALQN

| Binder | binding signal |
| --- | --- |
| B1 | 0.442 enrichment R |
| B2 | 0.876 enrichment R |
| B3 | 1.43 enrichment R |
| B4 | 1.61 enrichment R |
| B5 | 2.06 enrichment R |
| B6 | 4.06 enrichment R |
| B7 | 4.07 enrichment R |
| B8 | 2.58 enrichment R |
| B9 | 1.38 enrichment R |
| B10 | 3.41 enrichment R |
| B11 | 0.53 enrichment R |
| B12 | 0.463 enrichment R |
| B13 | 2.05 enrichment R |
| B14 | 8.16 enrichment R |
| B15 | 6.75 enrichment R |
| B16 | 0.708 enrichment R |
| B17 | 0.758 enrichment R |
| B18 | 4.11 enrichment R |
| B19 | 1.11 enrichment R |
| B20 | 1.71 enrichment R |
| B21 | 0.99 enrichment R |
